The results in this text go back to PubChem BioAssay (NCATS).

Structures are written as SMILES. Results filed as inconclusive are left out. Unmarked numbers belong to inactive results. Calls of active or inactive are those of the source. The call rests on the fitted dose curve; in most records, active means well fitted curve in the direction sought with a large enough effect; inconclusive means small, poorly fitted or top-dose-only effect, or another doubt; inactive means no such curve, though single readings can be large; an effect the other way counts as inactive or inconclusive.

Assay [1] has as its target Cellular tumor antigen p53 (Homo sapiens) (UniProt P04637). The assay can be described thus: Primary qHTS for small molecule compounds that upregulate eGFP-tagged delta133p53alpha (in N-terminal) cells. (AID 2060322). Further: nearly all actives have a fitted effect of over 75% in size. Further: potency means the concentration at half of the fitted maximal effect.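 On activation: cells pre-induced with doxycycline then dosed without doxycycline; series mostly up to about 56 µM; 0% = DMSO vehicle and 100% = reference activator.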 The following applies: NCI-H358 eGFP-delta133p53alpha fluorescence, 24 h; activation: stronger effect = higher value. Put shortly:
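NCI-H358 cells pre-induced 24 h with 10 ng/ml doxycycline for eGFP-delta133p53alpha, plated dox-free and exposed 24 h at 37C to titrated compounds. Fixed, Hoechst-stained; gated GFP peak intensity by laser scanning cytometry, normalized to DMSO (0%) and 57.5 uM 5-azacytidine (100%).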

In assay [2] the target is Aldehyde dehydrogenase, mitochondrial (Homo sapiens) (UniProt P05091). The assay can be described thus: qHTS for Inhibitors of the Aldehyde Dehydrogenase Family (ALDH2) Primary screen (AID 2061308).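 Further: plate controls were vehicle for no effect and reference inhibitor for full effect; nearly all actives have a fitted effect of over 55% in size.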
For assay [3], the target named is Retinaldehyde dehydrogenase 3 (Homo sapiens) (UniProt P47895). The assay can be described thus: qHTS for Inhibitors of the Aldehyde Dehydrogenase Family (ALDH1A3) Validation screen (AID 2061312). Further: on the % scale 0 is the no-effect control and ±100 the full control effect; nearly all actives have a fitted effect of over 45% in size. Background: qHTS replaces the single test concentration by a dilution series.
For assay [4] the target is unchanged. In words: qHTS for Inhibitors of the Aldehyde Dehydrogenase Family (ALDH1A3) Primary screen (AID 2061315).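 Further: plate controls were DMSO vehicle for no effect and reference inhibitor for full effect.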

Sequence of Cellular tumor antigen p53 (Homo sapiens) (P04637 whole entry, looked up): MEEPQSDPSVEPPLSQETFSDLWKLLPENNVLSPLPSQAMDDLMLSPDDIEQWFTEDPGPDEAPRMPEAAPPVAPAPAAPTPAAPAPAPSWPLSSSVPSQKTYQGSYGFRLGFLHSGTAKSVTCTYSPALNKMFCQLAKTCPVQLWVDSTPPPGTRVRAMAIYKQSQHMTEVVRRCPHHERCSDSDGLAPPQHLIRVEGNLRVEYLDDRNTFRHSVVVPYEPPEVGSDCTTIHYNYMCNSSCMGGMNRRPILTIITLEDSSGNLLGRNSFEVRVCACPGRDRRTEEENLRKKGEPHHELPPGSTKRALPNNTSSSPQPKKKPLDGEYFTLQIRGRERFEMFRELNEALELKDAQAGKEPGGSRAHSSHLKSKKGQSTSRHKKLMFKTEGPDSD

In the case of `Cc1ccc(C2(C(=O)N3CCC(n4nc(-c5ccccc5)oc4=O)CC3)CC2)cc1`, the activation in assay [1] is -1.91%. Also, the Potency result in assay [2], in assay [3] and in assay [4] was “inactive” each time.
Regarding `O=C(NCCN1CCC(n2c(=O)[nH]c3ccccc32)CC1)c1cc2cc(F)ccc2[nH]1`, in assay [1], the activation was 23.9%. Moreover, the Potency entry in assay [2], in assay [3] and in assay [4] was “inactive” each time.
In the case of `CC1(C)CCC(C)(C)c2cc(C#Cc3ccc(C(=O)O)cc3)ccc21`, the activation in assay [1] was -5.25%. Further, the Potency result in assay [2], in assay [3] and in assay [4] was “inactive” throughout.
For the compound `N=C(N)c1ccc2nc(-c3cc(CC(=O)NC(CC(=O)O)C(=O)O)cc(-c4cc(S(N)(=O)=O)ccc4O)c3O)[nH]c2c1` (centres undefined), the activation in assay [1] is -8.59%. In addition, the Potency result in assay [2], in assay [3] and in assay [4] was “inactive” throughout.
As to `Cc1c(OCc2cccc(-c3ccc(C(=O)O)cc3)c2)cc2c(c1C)C(=O)C(C1CCCC1)C2` (centres undefined), the activation in assay [1] is -8.59%. Also, the Potency result in assay [2], in assay [3] and in assay [4] was “inactive” throughout.
`O=C(Nc1ccccc1)c1ccc(Nc2nnc(-c3ccc(O)cc3)c3ccccc23)cc1`: in assay [1], the activation was 2.39%. The Potency entry in assay [2], in assay [3] and in assay [4] was “inactive” in each case.
Consider `CCCCc1c(-c2ccc(OC)cc2)[nH]c2nccnc12`, for which the activation in assay [1] was 5.25%. Also, the Potency result in assay [2], in assay [3] and in assay [4] was “inactive” each time.
On to `CC(C)n1c(=O)c(C(=O)NC2CC3CCC(C2)N3C[C@@H](O)CN(C)S(C)(=O)=O)cc2ccccc21` (some centres undefined), for which the activation in assay [1] was -10.5%. The Potency result in assay [2], in assay [3] and in assay [4] was “inactive” each time.
For `CCCCNc1ccc(-c2ccc(CN3CCOCC3)cn2)c(NC2CCC(O)CC2)c1` (centres undefined), in assay [1], the activation was 1.91%. Also, the Potency result in assay [2], in assay [3] and in assay [4] was “inactive” each time.
Turning to `Cc1cc(C)c(-n2cc(C)c3c(Cl)nc(C)nc32)c(C)c1`, the activation in assay [1] was -3.82%. Further, the Potency result in assay [2], in assay [3] and in assay [4] was “inactive” each time.
With `CN(C)CCOc1cc(NS(=O)(=O)c2c(Cl)cc(C(F)(F)F)cc2Cl)ccc1Cl`, in assay [1], the activation is 0.477%. Moreover, the Potency entry in assay [2], in assay [3] and in assay [4] was “inactive” in each case.
On to `O=C(Nc1ccc(S(=O)(=O)Nc2ccccc2Cl)c(Cl)c1)c1ccccn1`, for which, in assay [1], the activation was 15.8%. In addition, the Potency result in assay [2], in assay [3] and in assay [4] was “inactive” each time.
`CC(C)Nc1nc(Nc2ccccc2)nc(-c2ccccc2)n1`: the activation in assay [1] is 2.39%. Also, the Potency result in assay [2], in assay [3] and in assay [4] was “inactive” throughout.
As to `CCOC(=O)C(CCc1ccccc1)NC1CCCN2CCCC(C(=O)O)N2C1=O` (centres undefined), the activation in assay [1] was -9.55%. For the same compound, the Potency result in assay [2], in assay [3] and in assay [4] was “inactive” in each case.
With `NS(=O)(=O)c1ccc(NC(=O)Nc2ccc(F)cc2)cc1`, in assay [1], the activation is -7.64%. Besides, the Potency entry in assay [2], in assay [3] and in assay [4] was “inactive” in each case.
On to `O=C(O)Cn1nnc(-c2ccc(CN(CCCCOc3ccc(CN4CCCC4)cc3)CCc3ccccc3)cc2)n1`, for which the activation in assay [1] was 7.16%. Further, the Potency result in assay [2], in assay [3] and in assay [4] was “inactive” in each case.
`CC1(C(=O)Nc2ccc(F)nc2)CCCN1c1nc(Nc2cc(C3CC3)[nH]n2)c2cccn2n1` (centres undefined): the Potency in assay [1] is 30.1 µM (active). The Potency result in assay [2], in assay [3] and in assay [4] was “inactive” in each case.
As for `CN(C)[C@@H]1CCc2[nH]c3ccc(NC(=O)c4ccc(F)cc4)cc3c2C1`, the activation in assay [1] is 0.477%. Moreover, the Potency result in assay [2], in assay [3] and in assay [4] was “inactive” each time.
As to `CC(C)(C)c1ccc(CNC(=S)NCc2ccc(NS(C)(=O)=O)c(F)c2)cc1`, the activation in assay [1] is -6.68%. Further, the Potency result in assay [2], in assay [3] and in assay [4] was “inactive” each time.
In the case of `Cc1c(NC(=O)N2CCOCC2)ccc2c1c1ccccc1n2C(C)C`, the activation in assay [1] was -19.1%. For the same compound, the Potency entry in assay [2], in assay [3] and in assay [4] was “inactive” each time.
As to `CCCCOC(=O)NC(=O)C1c2ccccc2Oc2ccccc21`, the activation in assay [1] is -11.5%. The Potency entry in assay [2], in assay [3] and in assay [4] was “inactive” throughout.
For the compound `Nc1c(-c2ccccc2)nc(Cl)c2c(O)n[nH]c(=O)c12`, the activation in assay [1] is -1.91%. The Potency entry in assay [2], in assay [3] and in assay [4] was “inactive” each time.
For the compound `O=C(Nc1ccc2[nH]c(=O)oc2c1)C(=O)N1CCC(Cc2ccc(F)cc2)CC1`, the activation in assay [1] was 2.39%. Further, the Potency result in assay [2], in assay [3] and in assay [4] was “inactive” throughout.
Take `Oc1ccc([C@H]2COc3cc(O)ccc3C2)cc1`: the activation in assay [1] is -10.5%. Moreover, the Potency result in assay [2], in assay [3] and in assay [4] was “inactive” in each case.
For `COc1ccc(N2CCN(CCCNC(=O)Cn3c(=O)c4cccn4c4c(C)ccnc43)CC2)cc1`, the activation in assay [1] is 0.477%. Moreover, the Potency result in assay [2], in assay [3] and in assay [4] was “inactive” each time.
For the compound `CNC(=O)O[C@H]1COc2ccc(N3CCN(C4COC4)CC3)cc2[C@@H]1NC(=O)c1ccc(F)cc1`, in assay [1], the activation was -1.43%. Besides, the Potency entry in assay [2], in assay [3] and in assay [4] was “inactive” each time.
Take `CC(C)[C@@H](c1ccc(C(F)(F)F)cc1CN(Cc1cc(C(F)(F)F)cc(C(F)(F)F)c1)c1nnn(C)n1)N1CCC(C(=O)O)CC1`: the activation in assay [1] is 6.68%. Further, the Potency entry in assay [2], in assay [3] and in assay [4] was “inactive” each time.
For `COC(=O)c1sccc1S(=O)(=O)Nc1ccc(Nc2ccccc2)cc1OC`, in assay [1], the activation was -5.73%. The Potency result in assay [2], in assay [3] and in assay [4] was “inactive” in each case.
Regarding `COc1ccncc1C(=O)NC(=O)Nc1ccc(-c2ccccc2)c(C(F)(F)F)c1`, the activation in assay [1] was -0.477%. Besides, the Potency entry in assay [2], in assay [3] and in assay [4] was “inactive” in each case.
As to `CN(C)CC(c1ccc(O)cc1)C1(O)CCCCC1` (centres undefined), the activation in assay [1] is -9.55%. Besides, the Potency result in assay [2], in assay [3] and in assay [4] was “inactive” throughout.
Consider `CNC(=O)COC(=O)N1CCC(CCc2ccc(Cl)cc2)CC1`, for which, in assay [1], the activation was -1.91%. Besides, the Potency result in assay [2], in assay [3] and in assay [4] was “inactive” each time.
